Assay results reported in PubChem BioAssay (NCATS).
Inconclusive results are not listed. A call without a number means that no potency is given here. Values without a mark were called inactive. Calls of active or inactive are those of the source. The call rests on the fitted dose curve; in most records, active means well fitted inhibition curve with a large enough effect; inconclusive means small, poorly fitted or top-dose-only effect; inactive means flat fitted curve, though single readings scatter.
Potency means the concentration at half of the fitted maximal effect.

What follows are molecules tested on Zika virus NS2B-NS3 protease (assay: Primary screen GU AMC qHTS for Zika virus inhibitors (AID 1347154; further: nearly all actives have a fitted effect of over 70% in size)). Conditions: Zika NS2B-NS3 unlinked protease, AMC fluorogenic substrate; series mostly up to 54.1 µM.
Method in brief: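 Fluorogenic AMC-substrate cleavage by noncovalent NS2B-NS3 protease complex (25 nM, pH 8.0 Tris buffer with Tween 20) followed for 15 minutes at room temperature (~20% conversion). Percent inhibition from ex340/em450 signal change, fitted by 4-parameter Hill equation.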
In the case of CCOc1ccc(NC(=O)CC(C)O)cc1 (stereo not given), the Potency is reported as “inactive”.
For Cc1cc(O)c(C(C)C)cc1Cl, the Potency was “inactive”.
With CCCCCC=CCC=CCCCCCCCC(=O)OCC the Potency was “inactive”.
For COc1cc(/C=C/C(=O)O[C@H]2CC[C@]34C[C@]35CC[C@]3(C)[C@@H]([C@H](C)CCC=C(C)C)CC[C@@]3(C)[C@@H]5CC[C@H]4C2(C)C)ccc1O, the Potency was “inactive”.
In the case of O=C1[C@H]2CCCC[C@H]2C(=O)N1CCCCN1CCN(c2nsc3ccccc23)CC1, the Potency is reported as “inactive”.
Cc1ccc(O)c2ncccc12 was tested, and the Potency was “inactive”.
In the case of CCN(CC)CCOC(=O)C(c1ccccc1)C1CCCCC1 (stereo not given), the Potency is reported as “inactive”.
For CC(=O)Oc1ccc(C(c2ccc(OC(C)=O)cc2)c2ccccn2)cc1, the Potency was “inactive”.
In the case of CC[N+](CC)(CCNC(=O)C(=O)NCC[N+](CC)(CC)Cc1ccccc1Cl)Cc1ccccc1Cl, the Potency is reported as “inactive”.
In the case of CN1CCC(=C2c3ccccc3Sc3ccccc32)CC1, the Potency is reported as “inactive”.
For C/C=C/c1ccc(OC)cc1, the Potency was “inactive”.
With C#C[C@]1(O)CC[C@H]2[C@@H]3CCC4=CC(=O)CC[C@@H]4[C@H]3CC[C@@]21C the Potency was “inactive”.
In the case of NC(CO)(CO)CO, the Potency is reported as “inactive”.
Cc1cc(N)c2cc(NC(=O)Nc3ccc4nc(C)cc(N)c4c3)ccc2n1 was tested, and the Potency was 14.1 µM (active).
In the case of COc1c2occc2c(OC)c2c(=O)cc(C)oc12, the Potency is reported as “inactive”.
In the case of NC(=O)c1cc[n+](CC2=C(C(=O)[O-])N3C(=O)[C@@H](NC(=O)Cc4cccs4)[C@H]3SC2)cc1, the Potency is reported as “inactive”.
Work on NC[C@H]1O[C@H](O[C@H]2[C@H](O[C@@H]3O[C@H](CO)[C@@H](O)[C@H]3O)C(O)[C@H](N)C[C@@H]2N)[C@H](N)[C@@H](O)[C@@H]1O (stereo not given in full) yielded an activity change, negative = inhibition of -1.02% [at 6.83 µM].
For COC(=O)[C@@H]1CC2=CC(=O)CC[C@]2(C)[C@@]23O[C@@H]2C[C@@]2(C)[C@@H](CC[C@@]24CCC(=O)O4)[C@H]13, the Potency was “inactive”.
In the case of Cc1ccc(Nc2c(F)cccc2Cl)c(CC(=O)O)c1, the Potency is reported as “inactive”.
With OC(CCN1CCCCC1)(c1ccccc1)c1ccccc1 the Potency was “inactive”.
CNCC[C@@H](Oc1ccccc1C)c1ccccc1 was tested, and the Potency was “inactive”.
In the case of Cc1c(C(C)C)c(=O)n(-c2ccccc2)n1C, the Potency is reported as “inactive”.
In the case of NC[C@H]1O[C@H](O[C@H]2[C@H](O)[C@@H](O[C@H]3O[C@H](CO)[C@@H](O)[C@H](N)[C@H]3O)[C@H](N)C[C@@H]2N)[C@H](N)[C@@H](O)[C@@H]1O, the Potency is reported as “inactive”.
CCN(CCCc1ccccc1)CCCc1ccccc1 was tested, and the Potency was “inactive”.
For CCN(CC)C(=O)N1CCN(C)CC1, the Potency was “inactive”.
For CN(C)C(=S)SC(=S)N(C)C, the Potency was “inactive”.
In the case of Cc1cc2c(cc1CC(=O)c1sccc1S(=O)(=O)Nc1onc(C)c1Cl)OCO2, the Potency is reported as “inactive”.
In the case of Cc1onc(-c2c(Cl)cccc2Cl)c1C(=O)N[C@@H]1C(=O)N2[C@@H]1SC(C)(C)[C@@H]2C(=O)O, the Potency is reported as “inactive”.
With CN=C(NC#N)Nc1ccc(C2=NNC(=O)CC2C)cc1 (stereo not given) the Potency was “inactive”.
In the case of C[C@@H](CN(C)C)CN1c2ccccc2Sc2ccccc21, the Potency is reported as “inactive”.
With CN1CCN(CCCN2c3ccccc3Sc3ccc(S(=O)(=O)N(C)C)cc32)CC1 the Potency was “inactive”.
CC(C)(C(=O)c1cccnc1)c1cccnc1 was tested, and the Potency was “inactive”.
For COc1ccc(OC)c(C(O)CNC(=O)CN)c1 (stereo not given), the Potency was “inactive”.
CCCCCCCCCCOCC(O)CN (stereo not given) was tested, and the Potency was “inactive”.
For CCCC(=O)O[C@]1(C(=O)CO)CC[C@H]2[C@@H]3CCC4=CC(=O)CC[C@]4(C)[C@H]3[C@@H](O)C[C@@]21C, the Potency was “inactive”.
C=C(CC)C(=O)c1ccc(OCC(=O)O)c(Cl)c1Cl was tested, and the Potency was “inactive”.
CCOC(=O)c1cccc(N)c1 was tested, and the Potency was “inactive”.
With CCCCc1nc(Cl)c(CO)n1Cc1ccc(-c2ccccc2-c2nn[nH]n2)cc1 the Potency was “inactive”.
For CC(C)NC[C@@H](O)COc1cccc2ccccc12, the Potency was “inactive”.
With CCCCCCCCCCCCCCCCOP(=O)([O-])OCC[N+](C)(C)C the Potency was “inactive”.
